According to PubChem BioAssay:
The source made the active and inactive calls. The rule behind the calls is not given here.

These molecules were tested against Pantothenate synthetase (Mycobacterium tuberculosis (strain ATCC 25618 / H37Rv)) (UniProt P9WIL5) (assay: Recombinant Mtb pantothenate synthetase (PanC) inhibitors, coupled enzyme, confirmatory (AID 375;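 note: 0% = full reaction with vehicle and 100% = no enzyme background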)). Conditions: coupled enzyme assay; at 10 µM, stronger effect = higher value.
Pantothenate synthetase (Mycobacterium tuberculosis (strain ATCC 25618 / H37Rv)), sequence (P9WIL5 whole entry, looked up): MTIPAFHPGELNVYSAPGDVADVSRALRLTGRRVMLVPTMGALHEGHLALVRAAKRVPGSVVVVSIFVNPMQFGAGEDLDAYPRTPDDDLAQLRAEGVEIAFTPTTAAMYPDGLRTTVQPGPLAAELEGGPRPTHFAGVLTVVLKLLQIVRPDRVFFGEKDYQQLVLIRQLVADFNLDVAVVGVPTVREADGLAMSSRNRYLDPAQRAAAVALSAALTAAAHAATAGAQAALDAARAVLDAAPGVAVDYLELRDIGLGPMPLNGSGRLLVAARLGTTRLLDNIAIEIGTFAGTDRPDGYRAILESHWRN

Row | Structure (SMILES) | inhibition
1 | CN(c1ccccc1)C(c1ccc(F)cc1)c1nnnn1CC1CCCO1 (stereo not given) | 0% (inactive)
2 | CCc1ccccc1NC(=O)CN(c1cccc(OC)c1)S(C)(=O)=O | 7% (inactive)
3 | CCOC(=O)c1c(NC(=O)c2cccs2)sc2c1CCN(C(=O)OCC)C2 | 0% (inactive)
4 | O=S(=O)(NC1CCCCC1NS(=O)(=O)c1ccc(F)cc1)c1ccc(F)cc1 (stereo not given) | 0% (inactive)
5 | COc1ccc(/C(O)=C2/C(=O)C(=O)N(CCN(C)C)C2c2ccccn2)cc1OC (stereo not given) | 0% (inactive)
6 | O=C(OCc1ccccc1F)c1ccc2c(c1)OCCO2 | 3% (inactive)
7 | COCCNC(=O)CN1CCC(NC(=O)Nc2ccc(C(F)(F)F)cc2)CC1 | 4% (inactive)
8 | CCOC(=O)C(C(=O)OCC)C(C)C#CCN1CCCCC1 (stereo not given) | 4% (inactive)
9 | CCN1CCCC1CNC(=O)CS(=O)(=O)Cc1nc(-c2ccccc2C)oc1C (stereo not given) | 0% (inactive)
10 | COCCN(CC(=O)NC1CCCCC1)C(=O)CSc1nc2ccccc2o1 | 0% (inactive)
11 | CCc1c(C(=O)N2CCOCC2)csc1C | 0% (inactive)
12 | O=C(Nc1cccnc1)Nc1ccc(F)c(Cl)c1 | 0% (inactive)
13 | N#Cc1nc(-c2ccco2)oc1N1CCN(c2cccc(Cl)c2)CC1 | 6% (inactive)
14 | COc1cccc(OC)c1OCCCSc1nc(C)cc(=O)[nH]1 | 0% (inactive)
15 | CC(=O)O[C@]1(C(C)=O)CC[C@H]2[C@@H]3C[C@H](C)C4=CC(=O)CC[C@]4(C)[C@H]3CC[C@@]21C | 0% (inactive)
16 | Cc1ccccc1OCc1nc2ccccc2c(=O)n1/N=C/c1ccco1 | 0% (inactive)
17 | CCOc1ccc(Nc2nc(Cc3nnc(SCC(N)=O)o3)cs2)cc1 | 0% (inactive)
18 | CCOC(=O)CSc1nc2cccnc2n1-c1ccc(F)cc1 | 2% (inactive)
19 | Cc1ccc2c(COn3nnc4ccc(S(=O)(=O)N(C)C)cc43)cc(=O)oc2c1C | 3% (inactive)
20 | Cc1c2cnn(CC(=O)N3CCN(c4ncccn4)CC3)c(=O)c2c(C)n1Cc1ccc(F)cc1 | 0% (inactive)

Row | Structure (SMILES) | inhibition
21 | CCCCC(CC)C(=O)Nc1ccc(Cl)cn1 (stereo not given) | 8% (inactive)
22 | COc1ccc(OC)c(NS(=O)(=O)Cc2ccccc2)c1 | 0% (inactive)
23 | O=C(NCCC1=CCCCC1)C1CC(=O)N(C2CCCCCC2)C1 (stereo not given) | 2% (inactive)
24 | CCCOc1ccc(N2C(=O)C3ON(c4ccccc4)C(c4ccc(O)c(OC)c4)C3C2=O)cc1 (stereo not given) | 1% (inactive)
25 | CCC(C(=O)Nc1ccccc1C(=O)N1CCCC1)N1C(=O)c2ccccc2C1=O (stereo not given) | 6% (inactive)
26 | CCOC(=O)CSc1nc2sc(C)c(C)c2c(=O)n1C | 0% (inactive)
27 | COCCn1c(=O)[nH]c2cc(C(=O)NCc3cccnc3)ccc2c1=O | 2% (inactive)
28 | COc1ccc(N2Cc3ccccc3C2)cc1Cl | 0% (inactive)
29 | COc1cc(CN2CCC(C(=O)NC3CCCC3)CC2)ccc1O | 0% (inactive)
30 | O=C(Nc1cc(C(=O)N2CCCC2)ccc1N1CCCC1)c1ccccc1F | 2% (inactive)
31 | CCN1CCN(C(=O)c2ccc3c(=O)n(CCC4=CCCCC4)c(=O)[nH]c3c2)CC1 | 0% (inactive)
32 | c1ccc(Cn2nnnc2C(c2ccccn2)N2CCOCC2)cc1 (stereo not given) | 0% (inactive)
33 | O=C(O)CCC(=O)Nc1ccc(S(=O)(=O)Nc2nccs2)cc1 | 0% (inactive)
34 | CCOc1ccc(OCc2cccc(C(=O)O)c2)cc1 | 6% (inactive)
35 | CC(C)C(=O)Nc1cccc(NC(=O)c2cccnc2)c1 | 1% (inactive)
36 | N[C@@H](Cc1ccccc1)c1nnc2sc(SCc3ccccc3)nn12 | 1% (inactive)
37 | CCOc1ccc(OCC)c(NC(=O)C2CCN(S(=O)(=O)c3cnc[nH]3)CC2)c1 | 4% (inactive)
38 | COc1ccccc1C1/C(=C(\O)c2c(C)nc3c(C)cccn23)C(=O)C(=O)N1CCCN(C)C (stereo not given) | 0% (inactive)
39 | O=C(CN1CCC(O)(c2ccc3c(c2)OCO3)CC1)OC1CCCCC1 | 0% (inactive)
40 | COC(=O)/C=c1\sc2ncnn2c1=O | 0% (inactive)
